Experimental findings from the supplement of paper PMC6411743 are described below.

The experiment addresses A0A0A0MT26|P13637|P13637-2|P13637-3 (UniProt P13637). Kind of experiment: NP40-soluble protein abundance relative to vehicle (solubility fold change) (ratio); higher = more soluble protein in presence of GTP. As to the method: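 Solubility proteome profiling in Jurkat crude lysate. Lysate was treated with Mg-GTP (0.1-10 mM) for 10 min at room temperature and 3 min at 37 °C, then solubilised with 0.8% NP40 and benzonase, followed by ultracentrifugation. Proteins were quantified by TMT10 LC-MS/MS; the value is the NP40-soluble abundance relative to the NP40-processed vehicle, from 3 independent experiments.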

Structures are written as SMILES. ± gives the standard deviation of the averaged measurements. The full data set covers some 5,400 targets. This sample favours those with the largest changes.

Consider `Nc1nc2c(ncn2[C@@H]2O[C@H](COP(=O)(O)OP(=O)(O)OP(=O)(O)O)[C@@H](O)[C@H]2O)c(=O)[nH]1` [guanosine triphosphate], for which the NP40-soluble protein abundance was 1.01 ± 0.05 (concentration: 0.1mM); 1.01 ± 0.028 (concentration: 0.5mM); 1.02 ± 0.028 (concentration: 1mM); 0.982 ± 0.029 (concentration: 2mM); 1.01 ± 0.042 (concentration: 4mM); 1 ± 0.0083 (concentration: 6mM). Besides, the NP40-soluble protein abundance is, setting by setting: (concentration: 8mM) 1 ± 0.034; (concentration: 10mM) 0.958 ± 0.047.
